# Compound activity deposited in PubChem BioAssay by National Center for Advancing Translational Sciences (NCATS).
# TGFb SMAD3 inh: qHTS for Inhibitors of TGF-b; HepG2 CAGA-GFP TGF-b/SMAD3 reporter, GFP fluorescence, 18 h; TGF-beta stimulated, 500 pg/mL final; Potency, µM (series often up to 46.1 µM), for inactives: at the top dose activity, negative = inhibition, hits mostly inhibitors; 410,000 tested, 1.2% active; further: on the % scale 0 is the no-effect control and ±100 the full control effect; nearly all actives have a fitted effect of over 65% in size
#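 Per well, imaged GFP fluorescence of HEPG2 CAGA-GFP cells gives the signal; cells get compound, then TGF-beta (500 pg/mL final), 18 h at 37 degrees C; %Activity versus -TGF-beta and +DMSO controls.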
# HT1080 IDH1KD tx: qHTS for induction of synthetic lethality in tumor cells producing 2HG: qHTS for the HT-1080-IDH1KD cell line; HT-1080 IDH1 knockdown viability, ATP luminescence, 48 h; Potency, µM (titrated, usually from 46.1 µM), for the others: top-dose activity, negative = toxicity, usual class: cytotoxic; 360,000 tested, 2% active; AID 686971, 2013;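 further: 0% = DMSO wells and -100% = cell-free medium wells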
#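 Using the IDH1-knockdown HT-1080 line run in the same batch and compound series as the NT line, viability after 48 h at 37 °C was determined by CellTiter-Glo luminescence and expressed as % activity.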
# S2 tox: Viability Counterscreen for Primary qHTS for Inhibitors of ATXN expression. S2 cells (HEK-293 line with an ATXN2-luciferase reporter) viability, CellTiter-Fluor protease fluorescence, 24 h. AID 651635, 2014. Potency, µM (highest dose often 56.7 µM), most hits filed as cytotoxic. 400,000 tested, 0.49% active; further: nearly all actives have a fitted effect of over 40% in size
# ATXN2 expr inh: Primary qHTS for Inhibitors of ATXN expression; HEK-293 ATXN2-luciferase reporter, luminescence, 24 h; Potency, µM (series often up to 57 µM), for the others: top-dose activity change, negative = inhibition, actives largely listed as inhibitors; 360,000 tested, 0.72% active; further: on the % scale 0 is the no-effect control and ±100 the full control effect; nearly all actives have a fitted effect of over 55% in size
#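 ATXN2-luciferase reporter cells (luciferase flanked by upstream and downstream ATXN2 gene portions) were treated 24 h at 37 °C with compounds at up to 57 uM. SteadyGlo luminescence gave expression; GF-AFC fluorescence gave viability.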
# HT1080NT lethal: qHTS for induction of synthetic lethality in tumor cells producing 2HG: qHTS for the HT-1080-NT fibrosarcoma cell line. 360,000 tested, 1.6% active. HT-1080-NT fibrosarcoma viability, CellTiter-Glo ATP luminescence, 48 h. Potency, µM (series often up to 46.1 µM), for inactives: top-dose activity, negative = less viability, most hits filed as cytotoxic. AID 686970, 2013;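 further: NT is the 2HG producing partner of a matched IDH1 knockdown line; 0% = DMSO-treated cells and -100% = media-only wells without cells; nearly all actives have a fitted effect of over 55% in size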
#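 Toxicity toward the 2HG-producing NT line was scored as %Activity, normalised to DMSO and no-cell wells, from CellTiter-Glo luminescence after 48 hours' treatment.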
# HepG2 tox: qHTS for Inhibitors of TGF-b: Cytotox Counterscreen | 410,000 tested, 0.76% active | AID 588856, 2011 | HepG2 CAGA-GFP viability, ATP luminescence, 18 h | Potency, µM (highest dose often 46.1 µM), without a hit: top-dose activity change, negative = cytotoxicity, most hits filed as cytotoxic
#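 HepG2 CAGA-GFP cells (1000/well, DMEM with 1% FBS) received compound, then TGF-beta at 500 pg/mL final, and were incubated 18 hours at 37 degrees C. Viability was read by CellTiter-Glo luminescence. Media-only wells were set as complete cell-killing and DMSO as no toxicity.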
# An asterisk follows results filed as active; i = inactive; ? = inconclusive; / = no result given; [ ] = dose if it differs, or a comment. This is a sample that favours compounds with a hit; in the whole collection about 3.8% have one here. The call rests on the fitted dose curve; in most records, active means well fitted curve in the direction sought with a large enough effect; inconclusive means small, poorly fitted or top-dose-only effect, or another doubt; inactive means no such curve, though single readings can be large; an effect the other way counts as inactive or inconclusive. Potency means the concentration at half of the fitted maximal effect.
SMILES,TGFb SMAD3 inh,HT1080 IDH1KD tx,S2 tox,ATXN2 expr inh,HT1080NT lethal,HepG2 tox
COc1cccc(CNCCc2c[nH]c3ccccc23)c1OCc1ccc(F)cc1,?,?,?,20µM*,21µM*,13µM*
CCC(=O)NCc1nc(-c2cccc(NC(=O)c3ccc(C)s3)c2)oc1C,/,/,i,/,/,/
Cc1cc(NC(=O)CSc2nc(C(C)C)nc3c2c(=O)n(C)c(=O)n3C)no1,1%,-5%,i,-12%,11%,-6%
CCOC(=O)c1cnc2ccccc2c1Nc1cccc(OC)c1,-13%,/,?,-31%,/,-11%
O=C(C[N+]12CN3CN(CN(C3)C1)C2)c1ccc(I)cc1,-25%,/,/,/,/,-38%
Cc1ccc(N=Cc2cccc(O)c2O)c(C)c1,?,/,/,/,/,-61%
CNC(=O)[C@@H]1C[C@H](NC2CCCCCCC2)CN1Cc1cccc(OC)c1OC,/,/,i,/,/,/
O=C(CCl)c1ccc2c(c1)CCN2C(=O)C1CCCCC1,?,?,?,8%[11.3 µM],23µM*,-25%
CCc1cc(C(=O)N2CCOc3ccc(CN4CCN(Cc5ccccn5)CC4)cc3C2)no1,/,/,i,/,/,/
COc1ccc(OCCCn2c(CCNC(=O)C3CCCCC3)nc3ccccc32)cc1,10µM*,/,/,/,/,-17%
C[N+](C)(C)CCC(=O)N1C/C(=C/c2ccccc2)C(=O)/C(=C\c2ccccc2)C1,7.9µM*,4.1µM*,/,8.4µM*,?,-100%
N#CC1c2ccccc2C=CN1C(=O)N(c1ccccc1)c1ccccc1 (stereo not drawn),8.9µM*,?,?,?,?,11µM*
CCN(CC(=O)NC(C)(C)C)C(=O)c1ccccc1SCC(=O)NC1CCCCCCC1,-23%,0%,i,-12%,6%,-23%
COc1ccc(/C=N/NC(=O)c2[nH]c3ccc(Br)cc3c2-c2ccccc2)cc1,?,0.0052µM*,i,-27%,0.037µM*,-35%
CCCCCCc1ccc(OC(=O)c2ccncc2)cc1,-10%,2%,i,/,0%,-19%
COc1cc(C(=O)Nc2nnc(-c3sccc3C)s2)cc(OC)c1OC,-11%,15µM*,?,-16%,?,-45%
Cc1c(C(=O)N2CCOCC2)[nH]c2c1C(=O)CC(c1ccccc1Cl)C2 (stereo not drawn),-17%,4µM*,i,-19%,5µM*,-35%
CN(C)c1ccc(/C=C/c2ccc3c4ccccc4ccc3[n+]2-c2ccccc2)cc1,?,5.8µM*,/,1.1µM*,12µM*,-57%
O=C(NC1CCCCC1)C(c1cccnc1)N(C(=O)CCl)c1ccc(F)cc1 (stereo not drawn),?,10µM*,6.3µM*,4µM*,13µM*,-76%
CCN(CC)c1ccc(-c2nn3c(-c4n[nH]c5c4CCC5)nnc3s2)cc1,?,2.3µM*,i,4%,1.5µM*,-67%
Cc1nc(-n2[nH]c3c(c2=O)CCCC3)[nH]c(=O)c1Cc1ccccc1,-21%,?,18µM*,8.9µM*,?,-13%
Cc1cnc(SCc2ccccn2)nc1C1CCCN(C(=O)c2cc3ccccc3oc2=O)C1 (stereo not drawn),/,/,i,/,/,/
OCCN(CCO)CC(O)COc1ccc(C23CC4CC(CC(C4)C2)C3)cc1 (stereo not drawn),18µM*,4%,i,?,-7%,-88%
O=C(Nc1nnc(-c2ccccc2)s1)C1CCCN(C(=O)c2ccoc2)C1 (stereo not drawn),5%,/,/,/,/,1%
Cc1ccc(-c2c[n+](CC(=O)Nc3nc(-c4ccc(F)cc4)cs3)c3n2CCC3)cc1,?,23µM*,?,-17%,21µM*,18µM*
SMILES,TGFb SMAD3 inh,HT1080 IDH1KD tx,S2 tox,ATXN2 expr inh,HT1080NT lethal,HepG2 tox
O=C(CCc1ccc(Oc2cc([N+](=O)[O-])cc([N+](=O)[O-])c2)cc1)N1CCCCCC1,18µM*,-14%,i,?,-13%,-38%
CN[C@H](CC(C)C)C(=O)N[C@H]1C(=O)N[C@@H](CC(N)=O)C(=O)N[C@H]2C(=O)N[C@H]3C(=O)N[C@H](C(=O)N[C@@H](C(=O)O)c4cc(O)cc(O)c4-c4cc3ccc4O)[C@H](O)c3ccc(c(Cl)c3)Oc3cc2cc(c3O[C@@H]2O[C@H](CO)[C@@H](O)[C@H](O)[C@H]2O[C@H]2C[C@](C)(N)C(O)[C@H](C)O2)Oc2ccc(cc2Cl)[C@H]1O (stereo partly drawn),/,/,i,/,/,/
O=C(COc1ccc(/C=N/NC(=O)c2cc3ccccc3o2)cc1Cl)Nc1ccccc1,2µM*,?,8.9µM*,10µM*,?,-69%
O=C(c1cnn(-c2nccc(-c3ccccc3C(F)(F)F)n2)c1C1CC1)N1CCN(CCO)CC1,/,/,i,/,/,/
COc1ccc(CNC(=O)C2CCN(S(=O)(=O)N3CCC4(CC3)OCCO4)CC2)c(OC)c1,-6%,16µM*,i,-47%,?,8%
COC(=O)c1scc(-c2ccc(C)cc2)c1S(=O)(=O)N1CCN(c2cccc(Cl)c2)CC1,-6%,/,i,-7%,/,-6%
CC[N+]1(CC(=O)c2cccs2)CCCCC1,-9%,/,/,/,/,-28%
CCOC(=O)Cc1csc(NC(=O)CS(=O)(=O)Cc2ccccc2)n1,?,16%,i,-3%,19%,-80%
COc1ccc(CNC(=O)c2cccc3c(-c4ccc(F)c(F)c4)coc23)cc1OC,-25%,16µM*,i,0%,?,-22%
Cc1nc(C2CCCCC2)c(-c2ccc(S(N)(=O)=O)c(F)c2)o1,/,/,i,25%,/,/
C=CCNc1nc(NCCNC(C)=O)c2sc(-c3ccccc3)cc2n1,12%,-26%,?,-15%,?,-8%
Cn1c(/C=C/c2ccc(Br)cc2)c([N+](=O)[O-])c(=O)n(C)c1=O,?,13µM*,?,?,?,-63%
COc1cccc(CN2CCC3(CCC(CNC(=O)c4cc(C)nn4C)O3)CC2)c1OC (stereo not drawn),/,/,i,/,/,/
Cc1ccc(/C=C2/Sc3ccc(C(=O)NCCN4CCOCC4)cc3NC2=O)cc1,26%,-2%,i,/,1%,39%
O=C(NCc1cccnc1)C1Cc2c(-c3ccc(Cl)cc3)ccnc2O1 (stereo not drawn),13%,18µM*,i,-23%,5.8µM*,-13%
CC(C)(C)c1ccc(-c2n[nH]c(=S)n2Cc2ccccc2)cc1,?,?,?,-9%,?,13µM*
COCCn1ccc2c(OCC(=O)Nc3cccc(NC(C)=O)c3)cccc2c1=O,-4%,-1%,i,3%,-5%,18µM*
O=C(Cc1cccc2ccccc12)NNC(=O)Nc1cccc(Cl)c1,3%,?,i,1%,16µM*,-22%
Cc1cccc(-n2c3nc(=O)[nH]c(=O)c-3cc3cc([N+](=O)[O-])ccc32)c1,?,?,?,-14%,?,-60%
Cc1cc(N(C)C)cc(C)c1N=Nc1cc[n+]([O-])cc1,0%,-7%,11µM*,/,-15%,-47%
COc1ccc(-n2nnnc2/C=C\Nc2ccccc2C(=O)c2ccccc2)cc1,9%,5.2µM*,?,-14%,5.8µM*,-5%
